The results in this text go back to PubChem BioAssay (NCI).

Test systems include NCI-H23 lung; NCI-H226 lung; NCI-H322M lung; HOP-62 NSCLC; NCI-H460 lung; HOP-92 NSCLC; NCI-H522 lung; 786-0 renal; COLO 205 colon; DU-145 prostate; K-562 leukemia; MALME-3M melanoma; MDA-MB-231 breast; RXF 393 renal; SF-268 CNS; SF-295 CNS; SF-539 CNS; UACC-257 melanoma; M14 melanoma; A549/ATCC NSCLC.
Common to all, as to assay: NCI-60 one-dose screen, 48 h (100 = growth as untreated, 0 = no growth, -100 = all killed)
Common to all, as to conditions: 10 µM unless noted

About 83,000 compounds went through this panel and 20% of them were active in at least one assay; those are over-represented in the sample as a whole.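 Assay: single dose, 48 h. Readout: percent growth (0 = no net growth; negative = cell death). Active: <10.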 Unmarked numbers belong to inactive results. Calls of active or inactive are those of the source.

Consider `CCOC(=O)c1c(NC(=O)c2ccc(C(C)(C)C)cc2)sc2cc(O)ccc12`, for which the growth was 89.8% with NCI-H23 lung; 87.9% in the test on NCI-H226 lung; 87.1% in the test on NCI-H322M lung; 95.8% in the test with HOP-62 NSCLC; 98.1% with NCI-H460 lung; 96.8% in the test on HOP-92 NSCLC. Also, the growth in the test with NCI-H522 lung was 96.1%; in the test on 786-0 renal it was -92% (active); with COLO 205 colon it was 110%; in the test on DU-145 prostate, 97.7%; in the test on K-562 leukemia, 43.4%; in the test with MALME-3M melanoma it was 98.7%. The growth in the test with MDA-MB-231 breast is 110%; with RXF 393 renal, 115%; in the test with SF-268 CNS it was 102%; in the test with SF-295 CNS it was 105%; in the test with SF-539 CNS it was 90.9%; with UACC-257 melanoma it was 97.3%. Further, in the test with M14 melanoma, the growth is 86.6%.
Turning to `COCCCOc1cc(C[C@@H](C[C@H](N)[C@@H](O)C[C@H](C(=O)NCC(C)(C)C(N)=O)C(C)C)C(C)C)ccc1OC`, the growth in the test on NCI-H23 lung is 99.4%; with NCI-H226 lung, 102%; in the test with NCI-H322M lung, 114%; in the test with HOP-62 NSCLC it was 114%; in the test on NCI-H460 lung, 112%; in the test with HOP-92 NSCLC, 84.5%. The growth in the test on NCI-H522 lung is 101%; in the test with A549/ATCC NSCLC, 103%; in the test on 786-0 renal, 103%; in the test with DU-145 prostate, 124%; in the test on K-562 leukemia, 103%; in the test on MALME-3M melanoma, 109%. The growth with MDA-MB-231 breast was 102%; in the test with RXF 393 renal, 104%; with SF-268 CNS, 117%; in the test on SF-295 CNS, 93%; in the test with SF-539 CNS, 103%; in the test with UACC-257 melanoma, 104%. Also, in the test with M14 melanoma, the growth is 109%.
`COc1ccc2c(c1)c(-c1nonc1-c1cn(C)c3ccc(OC)cc13)cn2C`: the growth is 59.2% with NCI-H23 lung; 75.1% in the test on NCI-H226 lung; 71.1% in the test with NCI-H322M lung; 32.4% with HOP-62 NSCLC; 12.6% with NCI-H460 lung; 55.6% in the test on HOP-92 NSCLC. Moreover, the growth in the test with NCI-H522 lung is 18.5%; with 786-0 renal, 54.5%; in the test on COLO 205 colon, 32.9%; in the test on DU-145 prostate it was 70.9%; with K-562 leukemia, 13%; with MALME-3M melanoma, 41.7%. Besides, the growth with MDA-MB-231 breast was 49.5%; with RXF 393 renal, 70.9%; in the test with SF-268 CNS, 54.2%; with SF-295 CNS it was 30.4%; with SF-539 CNS, 33.9%; in the test with UACC-257 melanoma, 62.4%. In the test on M14 melanoma, the growth was 16.6%.
Regarding `C#CC#CC#CC#CC#CC#CC#CC#CCC1OCC(COC(=O)O[C@@H](C(=O)O[C@H]2C[C@@]3(O)[C@@H](OC(=O)c4ccccc4)[C@@H]4[C@]5(OC(C)=O)CO[C@@H]5C[C@H](O)[C@@]4(C)C(=O)[C@H](OC(C)=O)C(=C2C)C3(C)C)[C@@H](NC(=O)c2ccccc2)c2ccccc2)O1` (some centres not stated), the growth with NCI-H23 lung is 35.2%; in the test on NCI-H226 lung it was 37.6%; in the test with NCI-H322M lung, 29.1%; in the test with HOP-62 NSCLC, 30.4%; with NCI-H460 lung, 5.88% (active); in the test with HOP-92 NSCLC it was 58.2%. The growth is 24.3% in the test on NCI-H522 lung; 32.1% in the test with 786-0 renal; 12.6% in the test on COLO 205 colon; 6.68% (active) in the test on DU-145 prostate; 12.6% in the test on K-562 leukemia; 41.9% in the test on MALME-3M melanoma. The growth in the test with MDA-MB-231 breast was 20%; in the test with RXF 393 renal, -9.54% (active); with SF-268 CNS, 34.4%; in the test on SF-295 CNS, 4.59% (active); in the test with SF-539 CNS, -0.927% (active); in the test on UACC-257 melanoma it was 53%. Also, the growth in the test on M14 melanoma was -22% (active).
As for `COc1cccc(OC)c1Oc1c(-c2nc3ccccc3s2)c(C)nn1-c1ccccc1`, the growth was 74.4% in the test with NCI-H23 lung; 79.9% in the test with NCI-H226 lung; 65.6% in the test with NCI-H322M lung; 70.4% in the test on HOP-62 NSCLC; 78.8% in the test on NCI-H460 lung; 62.2% in the test on HOP-92 NSCLC. Moreover, the growth in the test with NCI-H522 lung was 68.3%; in the test with 786-0 renal, 91.4%; in the test with COLO 205 colon it was 98.4%; with DU-145 prostate, 79.4%; in the test on K-562 leukemia it was 61%; in the test on MALME-3M melanoma it was 81.7%. Further, the growth in the test on MDA-MB-231 breast is 76.4%; in the test on RXF 393 renal it was 67.9%; in the test with SF-268 CNS, 77.1%; in the test with SF-295 CNS it was 69.4%; with SF-539 CNS it was 92%; in the test with UACC-257 melanoma, 92.4%. Also, in the test with M14 melanoma, the growth was 72.3%.
Take `CNC(=O)c1c(NC(=O)c2ccc(C(C)(C)C)cc2)sc2c(CN(C)C)c(O)ccc12`: the growth in the test on NCI-H23 lung is 27%; in the test with NCI-H226 lung, 95%; in the test on NCI-H322M lung, 17.1%; in the test on HOP-62 NSCLC, 8.39% (active); in the test on NCI-H460 lung it was -72.5% (active); with HOP-92 NSCLC, 19%. Besides, the growth in the test with NCI-H522 lung is 75.9%; in the test with A549/ATCC NSCLC, 17.7%; with 786-0 renal, -76.9% (active); in the test on DU-145 prostate, 24.7%; with K-562 leukemia, -29.3% (active); in the test on MALME-3M melanoma, -88.9% (active). Further, the growth is -44.8% (active) with MDA-MB-231 breast; 36.2% in the test with RXF 393 renal; 3.83% (active) in the test on SF-268 CNS; -80.6% (active) with SF-295 CNS; -71.1% (active) with SF-539 CNS; -56.4% (active) in the test on UACC-257 melanoma. Besides, the growth with M14 melanoma was -72.3% (active).
As for `COc1cc2c3c(c1O)-c1ccccc1[C@@H]1OC(=O)N(CC2)[C@H]31`, the growth was 100% with NCI-H23 lung; 96.7% in the test with NCI-H226 lung; 113% in the test with NCI-H322M lung; 104% in the test on HOP-62 NSCLC; 100% with NCI-H460 lung; 80.8% in the test with HOP-92 NSCLC. The growth in the test with NCI-H522 lung was 94%; in the test with 786-0 renal, 102%; in the test with COLO 205 colon it was 107%; with DU-145 prostate it was 120%; in the test on K-562 leukemia, 112%; in the test on MALME-3M melanoma, 103%. The growth is 93.1% with MDA-MB-231 breast; 97.6% in the test with RXF 393 renal; 104% with SF-268 CNS; 103% in the test with SF-295 CNS; 108% in the test on SF-539 CNS; 95.6% with UACC-257 melanoma. Moreover, the growth with M14 melanoma is 103%.
Take `CC[C@H](C)[C@H](NC(=O)[C@H](CCCNC(=N)N)NC(=O)[C@H](Cc1c[nH]c2ccccc12)NC(=O)[C@@H](NC(=O)[C@H](CCCCN)NC(=O)[C@H](CCCCN)NC(=O)[C@@H](NC(=O)[C@@H](NC(=O)[C@@H](NC(=O)[C@H](CCCCN)NC(=O)[C@H](Cc1ccccc1)NC(=O)[C@H](CCCCN)NC(=O)[C@H](CCCCN)NC(=O)[C@H](Cc1ccccc1)NC(=O)[C@@H](NC(=O)[C@@H](N)CCCCN)[C@@H](C)CC)[C@@H](C)O)[C@@H](C)CC)[C@@H](C)CC)C(C)C)C(=O)N[C@@H](Cc1ccccc1)C(=O)NCC(=O)N[C@@H](CCCNC(=N)N)C(=O)N[C@@H](Cc1ccccc1)C(N)=O`: the growth in the test on NCI-H23 lung was -37.9% (active); with NCI-H226 lung, 1.83% (active); with NCI-H322M lung, -50.5% (active); with HOP-62 NSCLC it was -41.7% (active); in the test on NCI-H460 lung it was -5.53% (active); with HOP-92 NSCLC, -20.3% (active). The growth is 14.1% in the test with NCI-H522 lung; -40.6% (active) in the test on A549/ATCC NSCLC; -31.3% (active) in the test on 786-0 renal; -64.4% (active) with DU-145 prostate; 4.14% (active) in the test on K-562 leukemia; -64.4% (active) with MALME-3M melanoma. In addition, the growth in the test on MDA-MB-231 breast is -70.6% (active); with RXF 393 renal it was -2.96% (active); with SF-268 CNS it was -23.2% (active); in the test on SF-295 CNS it was -34.1% (active); in the test on SF-539 CNS it was -69.8% (active); in the test with UACC-257 melanoma it was 47.3%. The growth in the test on M14 melanoma is -18.4% (active).
